NS1 function inh: blocks influenza NS1 protein function; AID 2326; 270,000 compounds, 0.4% hits; Potency, µM (highest dose often 46.1 µM); also: actives are rising curves; nearly all actives have a fitted effect of over 50% in size
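Compounds were scored for reversing the slow growth caused by influenza A NS1 in S. cerevisiae, measured by optical density at 600 nm. Assay medium contained 2% galactose at pH 6.0; NS1-free yeast of the same strain were the positive control.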
RE007 growth inh: less growth of the S. pombe RE007 Vpr strain. S. pombe RE007 Vpr strain, BacTiter-Glo ATP luminescence, 24 h. Potency, µM (doses to about 92.2 µM), actives largely listed as inhibitors. 360,000 compounds, 0.21% hits. AID 651644; active = well fitted falling curve with a large enough effect; inconclusive = small, poorly fitted or top-dose-only effect; inactive = no such curve, though single readings can be large or run the other way; also: nearly all actives have a fitted effect of over 50% in size
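Fission yeast strain RE007, carrying one chromosomally integrated HIV-1 vpr copy, was seeded at OD 0.01 in PMG+AL medium with 23 nL pinned compound. After 24 h at 30 °C and 99% humidity, viability was read by BacTiter-Glo luminescence.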
Pf growth 96h: P. falciparum growth inhibition at 96 hours; P. falciparum luciferase reporter growth, 96 h; Potency, µM (series often up to 28.7 µM), most hits filed as inhibitors; 320,000 compounds, 6.9% hits; active = well fitted inhibition curve with a large enough effect; inconclusive = small, poorly fitted or top-dose-only effect, or another doubt; inactive = no such curve, though single readings can be large or run the other way
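P. falciparum expressing integrated firefly luciferase, in erythrocytes at 2% hematocrit, 0.05% parasitemia, incubated with compounds 96 h at 37 C, 5% CO2. Growth inhibition read as loss of luminescence; two-generation exposure targets delayed-death apicoplast inhibitors.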
SARS PLP yeast: SARS-CoV PLP inhibition in yeast; S. cerevisiae expressing SARS-CoV PLpro, growth rescue; Potency, µM (top dose mostly 32.9 µM), actives largely listed as activators; 330,000 compounds, 0.19% hits; AID 485353; also: nearly all actives have a fitted effect of over 55% in size
Pf growth 48h: inhibits P. falciparum growth in the first generation, 48 h. AID 504832. 310,000 compounds, 5.9% hits. P. falciparum luciferase growth in erythrocytes, 48 h. Potency, µM (highest dose often 28.7 µM), actives largely listed as inhibitors; active = well fitted inhibition curve with a large enough effect; inconclusive = small, poorly fitted or top-dose-only effect, or another doubt; inactive = no such curve, though single readings can be large or run the other way
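Compounds are pin-transferred into medium, infected erythrocytes (2% hematocrit, 0.1% parasitemia final) are added, and plates sit one parasite generation at 37 C in 5% CO2. Detection reagent is then added and luminescence measured.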
A number is an active result; [ ] = another dose, or the depositor's remark. In the library only some 9.5% were active in any assay of this set; here they are far more common. Unless noted, calls follow the shape of the full dose curve.

`COCc1cc(=O)[nH]c2c1c(-c1ccccc1)nn2C` gave NS1 function inh inactive, RE007 growth inh inactive, Pf growth 96h inactive, SARS PLP yeast inactive and Pf growth 48h inactive.
`COc1ccc(/C=C2/SC(=S)N(CCCC(=O)Nc3ccc(O)cc3)C2=O)cc1OC` gave NS1 function inh inactive, RE007 growth inh inactive, Pf growth 96h 11.7µM, SARS PLP yeast inactive and Pf growth 48h inactive.
O=C(OC1CCOC1=O)c1cc(S(=O)(=O)N2CCOCC2)c(Cl)cc1Cl (stereo not drawn) was read as RE007 growth inh inactive, Pf growth 96h inactive, SARS PLP yeast inactive and Pf growth 48h inactive.
Cc1ccc(S(=O)(=O)c2nc(-c3ccccc3)oc2NCCCN2CCOCC2)cc1 was read as NS1 function inh inactive, RE007 growth inh inactive, Pf growth 96h inactive, SARS PLP yeast inactive and Pf growth 48h inconclusive.
For COC(=O)c1c(C)n(-c2ccc(C)cc2)c2ccc(O)cc12 the results were NS1 function inh inactive, RE007 growth inh inactive, Pf growth 96h 4.1µM and SARS PLP yeast inactive.
Nc1nc(N)c(C=Nc2ccc(Br)cc2)c(Nc2ccc(Br)cc2)n1 was read as NS1 function inh inactive, Pf growth 96h 0.33µM, SARS PLP yeast inactive and Pf growth 48h 0.59µM.
For C=C(Br)CN(C)CC(=C)Br the results were NS1 function inh inactive.
CN(c1ccccc1)S(=O)(=O)c1ccc(C(=O)NCC(c2ccco2)N2CCCCC2)cc1 (stereo not drawn) was read as RE007 growth inh inactive, Pf growth 96h 7.4µM, SARS PLP yeast inactive and Pf growth 48h inconclusive.
Screening Cc1ccc(/C=C(\C#N)C(=O)NCc2ccco2)o1 returned RE007 growth inh inactive, Pf growth 96h inactive, SARS PLP yeast inactive and Pf growth 48h inactive.
For CNC(=O)c1c(NC(=O)CCS(=O)(=O)c2ccc(F)cc2)sc(C)c1C the results were RE007 growth inh inactive, Pf growth 96h inactive, SARS PLP yeast inactive and Pf growth 48h inactive.
Screening C/C(=N/NC(N)=S)c1cc2ccc(O)cc2oc1=O returned NS1 function inh inactive, RE007 growth inh inactive, Pf growth 96h 0.83µM, SARS PLP yeast inactive and Pf growth 48h inconclusive.
For Cc1nc2ccc(C(=O)NCCc3c[nH]c4ccccc34)cn2c1N(C)C(=O)CCc1ccccc1 the results were RE007 growth inh inactive.
Screening CCOC(=O)c1[nH]c2ccc(Br)cc2c1NC(=O)CCN1CCN(C(=O)OCC)CC1 returned NS1 function inh inactive, RE007 growth inh inactive, Pf growth 96h inactive, SARS PLP yeast inactive and Pf growth 48h 10µM.
COC(C(=O)C(O)C(C)O)C1Cc2cc3cc(OC4CC(OC5CC(O)C(O)C(C)O5)C(O)C(C)O4)c(C)c(O)c3c(O)c2C(=O)C1OC1CC(OC2CC(OC3CC(C)(O)C(O)C(C)O3)C(O)C(C)O2)C(O)C(C)O1 (stereo not drawn) was read as Pf growth 96h 1.9µM and Pf growth 48h 0.06µM.
Screening CC(C)C(=O)NC(c1ccco1)c1ccc2cccnc2c1O (stereo not drawn) returned NS1 function inh inactive, RE007 growth inh inactive, Pf growth 96h inactive, SARS PLP yeast inconclusive and Pf growth 48h 2.1µM.
COc1cc(C2NC(=O)NC(O)(C(F)(F)F)C2C(=O)c2ccc(Cl)cc2)ccc1O (stereo not drawn) was read as NS1 function inh inactive, RE007 growth inh inactive, Pf growth 96h inactive, SARS PLP yeast inactive and Pf growth 48h inactive.
For Cn1cccc1CNCC(O)c1ccccc1 (stereo not drawn) the results were NS1 function inh inactive, RE007 growth inh inactive, Pf growth 96h inactive, SARS PLP yeast inactive and Pf growth 48h inconclusive.
For COc1ccc(S(=O)(=O)N2CCOCC2)cc1NC(=O)CC(C)c1ccccc1 (stereo not drawn) the results were RE007 growth inh inactive and SARS PLP yeast inactive.
COc1cccc(/C=C2/SC(=S)N(CCCC(=O)Nc3ccc(O)cc3)C2=O)c1 was read as NS1 function inh inactive, RE007 growth inh inactive, Pf growth 96h inconclusive, SARS PLP yeast inactive and Pf growth 48h inconclusive.
`C/C=C(\C)C(=O)NCCN1C2=NC[C@@H](C)N2C[C@@H]1Cc1ccc(OC)cc1` gave NS1 function inh inactive, RE007 growth inh inactive, Pf growth 96h inactive, SARS PLP yeast inactive and Pf growth 48h inactive.
Screening Cc1c(Cl)cccc1Nc1ncccc1C(=O)OCC(O)CO (stereo not drawn) returned NS1 function inh inactive, Pf growth 96h inactive, SARS PLP yeast inactive and Pf growth 48h inactive.
For CC1SC(=S)N(c2ccc(N(C)C)cc2)C1=O (stereo not drawn) the results were NS1 function inh inactive, RE007 growth inh inconclusive, Pf growth 96h inconclusive, SARS PLP yeast inactive and Pf growth 48h inconclusive.
